{
  "source": "PubChem BioAssay (NCATS)",
  "note": "Inconclusive results are not listed. Activity calls are given as the source filed them. The call rests on the fitted dose curve; in most records, active means well fitted cell-killing curve with a large enough effect; inconclusive means small, poorly fitted or top-dose-only effect, or effect the other way; inactive means no such curve, though single readings can be large or run the other way. Potency means the concentration at half of the fitted maximal effect.",
  "data": [
    {"test": "Quantitative High-Throughput drug screen in 47 multiple myeloma cell lines against the NCATS MIPE library collection: MM1R_ATCC cell viability assay (AID 1918981); further: nearly all actives have a fitted effect of over 35% in size", "conditions": "MM1R multiple myeloma cells, CellTiter-Glo viability, 48 h; series mostly up to 45.8 µM; viability (% of control): at the top concentration", "in_short": "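Cells were exposed to library compounds for 48 hours, after which ATP was measured by CellTiter-Glo. Signal was taken as median relative luminescence units.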", "values": [
      {"smiles": "CC1C(=O)OC2C(O)C34C5CC(C(C)(C)C)C36C(OC(=O)C6O)OC4(C(=O)O5)C12O", "note": "(configuration not stated)", "viability (% of control)": "114% (inactive)"},
      {"smiles": "C[C@@H](NC(=O)c1ncnc(N)c1Cl)c1ncc(C(=O)Nc2cc(C(F)(F)F)c(Cl)cn2)s1", "Potency": "18.7 µM (active)"},
      {"smiles": "C[C@@H](O)[C@H]1C(=O)N2C(C(=O)OCOC(=O)C(C)(C)C)=C(SC3CN(C4=NCCS4)C3)[C@H](C)[C@H]12", "Potency": "16.6 µM (active)"},
      {"smiles": "CN(C)CC[C@H](CSc1ccccc1)Nc1ccc(S(=O)(=O)NC(=O)c2ccc(N3CCN(Cc4ccccc4-c4ccc(Cl)cc4)CC3)cc2)cc1[N+](=O)[O-]", "Potency": "0.833 µM (active)"},
      {"smiles": "C[C@@H]1C[C@H]2[C@@H]3CCC4=CC(=O)C=C[C@]4(C)[C@@]3(F)[C@@H](O)C[C@]2(C)[C@@]1(O)C(=O)CO", "viability (% of control)": "123% (inactive)"},
      {"smiles": "O=c1[nH]c(=O)n([C@H]2C[C@@H](O)[C@@H](CO)O2)cc1I", "Potency": "6.62 µM (active)"},
      {"smiles": "CON(C)C(=O)N1N=C(c2cc(F)ccc2F)S[C@]1(CCCN)c1ccccc1", "viability (% of control)": "52.1% (inactive)"},
      {"smiles": "C[C@]12C=CC(=O)C=C1CC[C@@H]1[C@@H]2[C@@H](O)C[C@@]2(C)[C@@H]1CC[C@]2(O)C(=O)CO", "Potency": "6.62 µM (active)"},
      {"smiles": "CN1CCN2c3ncccc3Cc3ccccc3C2C1", "note": "(configuration not stated)", "viability (% of control)": "102% (inactive)"},
      {"smiles": "N#CC(c1ccnc(NCCc2cccnc2)n1)c1nc2ccccc2s1", "note": "(configuration not stated)", "Potency": "18.7 µM (active)"},
      {"smiles": "CN1[C@H]2CC[C@H]1CC(OC(=O)c1c[nH]c3ccccc13)C2", "note": "(some centres not stated)", "viability (% of control)": "113% (inactive)"},
      {"smiles": "Cc1cnc(-c2cc(N3CCN(C(=O)CCS(C)(=O)=O)CC3)ncc2Cl)c(C)c1", "Potency": "18.7 µM (active)"},
      {"smiles": "CN[C@@H]1[C@@H](O)[C@@H](O[C@@H]2[C@@H](O)[C@H](O[C@H]3O[C@H](CN)[C@@H](O)[C@H](O)[C@@H]3O)[C@@H](N)C[C@@H]2NC(=O)[C@@H](O)CN)OC[C@]1(C)O", "viability (% of control)": "129% (inactive)"},
      {"smiles": "CN1CCN(c2ncc(-c3cc(Cl)cc(Cl)c3Cl)c(N)n2)CC1", "viability (% of control)": "127% (inactive)"},
      {"smiles": "NC(=O)c1ccc(N(C(N)=O)c2c(F)cccc2F)nc1-c1ccc(F)cc1F", "viability (% of control)": "116% (inactive)"},
      {"smiles": "CCC[C@H](Nc1nc(-c2ccc(NC(=O)NCC)c(OC)c2)ncc1C)c1cccnc1", "Potency": "0.0187 µM (active)"},
      {"smiles": "NS(=O)(=O)c1cc(Cl)c(Cl)c(S(N)(=O)=O)c1", "viability (% of control)": "125% (inactive)"},
      {"smiles": "CCN(CC)CCCCNc1nc2cc(Cl)c(Cl)cc2nc1-c1ccc(-c2cccs2)s1", "Potency": "9.35 µM (active)"},
      {"smiles": "CO[C@H]1/C=C\\O[C@@]2(C)Oc3c(C)c(O)c4c(O)c(c(C=NN5CCN(C6CCCC6)CC5)c(O)c4c3C2=O)NC(=O)C(C)=CC=C[C@H](C)[C@H](O)[C@@H](C)[C@@H](O)[C@@H](C)[C@H](OC(C)=O)[C@H]1C", "Potency": "0.187 µM (active)"},
      {"smiles": "CC(=O)NCCC(=O)N[C@@H](CCC(N)=O)C(=O)N[C@@H](CO)C(=O)N[C@@H](CCC(N)=O)C(=O)N[C@@H](CCC(N)=O)C(=O)N[C@H](C(=O)N[C@@H](Cc1ccccc1)C(=O)N[C@]1(C)CCCCCCC=CCCC[C@@](C)(C(=O)N[C@@H](CCC(N)=O)C(=O)N[C@@H](CC(N)=O)C(N)=O)NC(=O)[C@H](CC(C)C)NC(=O)[C@H](CC(C)C)NC(=O)[C@@H](CCCNC(=N)N)NC(=O)[C@H](Cc2c[nH]c3ccccc23)NC(=O)[C@H](CC(C)C)NC(=O)[C@H](CC(N)=O)NC1=O)[C@H](C)O", "Potency": "26.4 µM (active)"},
      {"smiles": "CC1(C)[C@H]2CC[C@]3(C)[C@@H](C(=O)C=C4[C@@H]5C[C@@](C)(C(=O)O)CC[C@]5(C)CC[C@]43C)[C@@]2(C)CC[C@@H]1O", "viability (% of control)": "96.2% (inactive)"},
      {"smiles": "CC[C@H](NC(=O)[C@H](C)NC)C(=O)N1C[C@@H](O)C[C@H]1Cc1c(-c2[nH]c3cc(F)ccc3c2C[C@H]2C[C@H](O)CN2C(=O)[C@H](CC)NC(=O)[C@H](C)NC)[nH]c2cc(F)ccc12", "Potency": "0.418 µM (active)"},
      {"smiles": "COc1cc(C=CC(=O)O)ccc1O", "viability (% of control)": "137% (inactive)"},
      {"smiles": "Cc1ccccc1-n1c(Cn2nc(-c3cccc(O)c3)c3c(N)ncnc32)nc2cccc(C)c2c1=O", "Potency": "9.35 µM (active)"},
      {"smiles": "Cc1ccc2c(=O)c3cccc(CC(=O)O)c3oc2c1C", "Potency": "18.7 µM (active)"},
      {"smiles": "O=C(NCCCCN1CCOCC1)c1cc2ccccc2o1", "viability (% of control)": "100% (inactive)"},
      {"smiles": "Cc1[nH]c(C=C2C(=O)Nc3ccc(S(=O)(=O)N(C)c4cccc(Cl)c4)cc32)c(C)c1C(=O)N1CCN(C)CC1", "Potency": "23.5 µM (active)"},
      {"smiles": "N[C@@H](CC(=O)N1CCn2c(nnc2C(F)(F)F)C1)Cc1cc(F)c(F)cc1F", "viability (% of control)": "122% (inactive)"},
      {"smiles": "O=C(Nc1ccc(OC(F)(F)F)cc1)c1sccc1NCc1ccnc2ccccc12", "Potency": "20.9 µM (active)"},
      {"smiles": "COc1ccnc(CS(=O)c2nc3ccc(OC(F)F)cc3[nH]2)c1OC", "note": "(configuration not stated)", "viability (% of control)": "127% (inactive)"},
      {"smiles": "CN1c2ccccc2C(=O)N2CCc3c([nH]c4ccccc34)C21", "note": "(configuration not stated)", "viability (% of control)": "122% (inactive)"},
      {"smiles": "COc1cccc(OC)c1-c1cc(C(=O)NC2(C(=O)O)C3CC4CC(C3)CC2C4)nn1-c1ccnc2cc(Cl)ccc12", "note": "(configuration not stated)", "viability (% of control)": "100% (inactive)"},
      {"smiles": "O=C(NC[C@H](O)CO)c1ccncc1Nc1ccc(I)cc1F", "Potency": "13.2 µM (active)"},
      {"smiles": "CCOC(=O)N1CCN([N+]([O-])=NOc2cc(ON=[N+]([O-])N3CCN(C(=O)OCC)CC3)c([N+](=O)[O-])cc2[N+](=O)[O-])CC1", "Potency": "2.09 µM (active)"},
      {"smiles": "COc1ccc(Cn2ccc3ccc(C(=O)NO)cc32)cc1", "viability (% of control)": "89.4% (inactive)"},
      {"smiles": "O=C(CO)N1CCC(c2[nH]nc(-c3ccc(Cl)cc3)c2-c2ccncn2)CC1", "Potency": "0.662 µM (active)"},
      {"smiles": "CC1(COc2ccc3c(c2)ncn3-c2ccc3cccc(N4CCC(N)CC4)c3n2)COC1", "Potency": "0.526 µM (active)"}
    ]}
  ]
}
